HEK cytotox = HEK 293 cell cytotoxicity. HEK 293 viability, ATP luminescence (CellTiter-Glo), 48-72 h. Potency, µM (top dose mostly 115 µM), for the others: at the top dose activity change, negative = cytotoxicity, actives largely listed as inhibitors. hit rate 6.6% among 94,000. AID 1345083; also: nearly all actives have a fitted effect of over 60% in size
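Read-out: CellTiter-Glo ATP luminescence. Cells: HEK 293, 250 cells/well. Exposure: 48 or 72 hr, 37 degree Celsius.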
FLuc inh = blocks purified firefly luciferase enzyme activity | P08659 | purified P. pyralis luciferase, luminescence, biochemical | Potency, µM (titrated, usually from 115 µM), usual class: inhibitors | hit rate 2.5% among 76,000 | AID 1347043; also: nearly all actives have a fitted effect of over 65% in size
Target sequence (P08659 whole entry, looked up): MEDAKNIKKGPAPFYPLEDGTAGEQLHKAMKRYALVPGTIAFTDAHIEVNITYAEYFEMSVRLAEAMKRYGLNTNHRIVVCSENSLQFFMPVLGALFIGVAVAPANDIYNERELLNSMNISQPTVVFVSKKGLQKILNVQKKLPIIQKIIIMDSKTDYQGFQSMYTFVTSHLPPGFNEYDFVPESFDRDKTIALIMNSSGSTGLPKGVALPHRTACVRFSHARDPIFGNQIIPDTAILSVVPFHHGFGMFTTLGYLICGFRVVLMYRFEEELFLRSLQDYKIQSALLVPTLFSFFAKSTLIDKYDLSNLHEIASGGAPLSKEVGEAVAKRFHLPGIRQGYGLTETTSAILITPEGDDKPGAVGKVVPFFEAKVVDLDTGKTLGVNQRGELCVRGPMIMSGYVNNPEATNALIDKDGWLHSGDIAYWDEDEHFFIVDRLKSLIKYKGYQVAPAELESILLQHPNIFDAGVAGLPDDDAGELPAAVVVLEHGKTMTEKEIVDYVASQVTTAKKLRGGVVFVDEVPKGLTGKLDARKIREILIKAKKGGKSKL
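Inhibitors were tested against purified firefly luciferase in a biochemical, low-substrate format (both substrates at 10uM) and luminescence measured with a CCD imager.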
NIH3T3 tox = cytotoxic compounds in NIH 3T3 cells. NIH 3T3 viability, CellTiter-Glo ATP luminescence, 48-72 h. Potency, µM (titrated, usually from 96.7 µM), for the others: top-dose activity change, negative = cytotoxicity, actives largely listed as inhibitors. hit rate 4.3% among 94,000. AID 1345082; also: nearly all actives have a fitted effect of over 55% in size
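NIH 3T3 cells at 400 cells/well received 23 nL of compound by pintool and were incubated 48 or 72 h at 37 °C. Viability was read as ATP-coupled CellTiter-Glo luminescence.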
hNpr1 antagonist = human Npr1 receptor antagonism; Potency, µM (doses to about 46.3 µM), for the others: top-dose activity change, negative = inhibition, most hits filed as inhibitors; AID 1347048; HEK293 hNpr1 GloSensor cGMP, ANP-stimulated luminescence; hit rate 1.6% among 76,000; P16066; calls by dose curve; also: nearly all actives have a fitted effect of over 60% in size
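HEK293 cells stably expressing human Npr1 and cGMP GloSensor pGS-40F, loaded 2 h with 2% GloSensor reagent, given compound 30 min at room temperature. Luminescence read before and 20 min after 0.1 nM hNppA.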
Active calls of the source: *; i = inactive; u = inconclusive; x = no result shown; ! = not active in a repeat; [ ] = remark or other dose. Rows were chosen to be rich in hits. Some 11% of all compounds tested hit in one or more screens of this group. Unless noted, calls follow the shape of the dose curve; as a rule, active = well fitted curve in the direction sought with a large enough effect; inconclusive = small, poorly fitted or top-dose-only effect, or another doubt; inactive = no such curve, though single readings can be large; an effect the other way counts as inactive or inconclusive. % is scaled to controls: 0 for no effect and ±100 for the full control effect; potency is read from the fitted curve at half-maximal effect.

SMILES	HEK cytotox	FLuc inh	NIH3T3 tox	hNpr1 antagonist
O=C(Nc1cc(-c2ccccn2)nn1-c1ccccc1)c1ccc(F)cc1	2%	x	-19%	x
Cn1ncc2c(C(=O)Nc3cccc(F)c3)cc(-c3cccc(C(F)(F)F)c3)nc21	-6%	x	1%	x
CN(CCNC(=O)c1cc2cn(C3CC3)cc2s1)C1CCCCC1	i	i	-11%	0%
NC(=O)c1cccc(CN2CCC3(CC2)Cc2ccccc2N(C(=O)c2ccc(Cl)cc2)C3)c1	40µM*	x	u	x
C#CCNC(=O)c1cc(-c2ccc(OC)cc2)nc2c1cnn2C	u	x	50µM*	x
COc1ccc(-c2nc(CN3CCC(CO)CC3)c(C)o2)c2ccccc12	20µM*	i	u	9%
CCN1c2cc(C(=O)NCc3ccc(OC)c(OC)c3)ccc2C(=O)N2CCCCCC21 (stereo not drawn)	45µM*	i	u	-10%
Cc1noc(C)c1Cn1cc2c3c(cccc31)[C@H](CC(C)C)N[C@H](C(=O)NCC1CC1)C2	u	i	u	5%[70.6 µM]
Fc1ccc(-c2cc(-c3cn[nH]c3)c3cncn3c2)cc1	u	i	45µM*	-15%[70.6 µM]
O=C(Cc1c[nH]c2ncc(-c3ccccc3)cc12)Nc1ccc(N2CCOCC2)cc1	63µM*	i	25µM*	-23%[70.6 µM]
N#Cc1ccc(-c2c(-c3ccccc3)ncn2CCNc2cccnc2)cc1	-22%	i	-12%	-28%
CCNC(=O)c1coc(COc2ccc3c(c2)C(c2cccc(F)c2)N(C(=O)C(C)C)CC3)n1 (stereo not drawn)	40µM*	i	u	-10%
CSc1ccc(-c2cccc(C(=O)NCC(=O)NCC(C)C)c2)cc1	-31%	x	-24%	x
O=C(CN1C(=O)NC(c2ccc(Cl)cc2)C2=C1COC2=O)Nc1ccc(C(F)(F)F)cc1 (stereo not drawn)	u	i	22µM*	u
CC1=C[C@@H](CN2CCN(c3cnccn3)CC2)[C@H](C(C)C)C[C@H]1Cc1nnc(-c2cccnc2)o1	35µM*	i	u	u
CN(C)C(=O)NCCNC(=O)c1ccc(-c2cccc(C(F)(F)F)c2)cc1	28µM*	x	u	x
CCCN1CCCCC12Cc1ccccc1CN(C(=O)c1c(C)noc1C)C2 (stereo not drawn)	u	x	32µM*	x
Cc1ccccc1C(=O)NC1CCN(Cc2ccc(-c3ccsc3)cc2)C1 (stereo not drawn)	79µM*	x	u	x
Cc1ccc(C(=O)NC[C@@H]2CC[C@H]3C[C@@H]2C3(C)C)cc1	u	i	u	6%[70.6 µM]
CN1CCCN(C(=O)Cc2ccc(OC(F)(F)F)cc2)c2ccccc21	u	i	40µM*	-1%
NC(=O)Cc1c[nH]c2ncc(-c3cccc(N4CCOCC4)c3)cc12	-8%[172 µM]	i	100µM*	2%[70.6 µM]
O=C(NCc1ccccc1F)c1ccc2c(c1)CN(Cc1ccc(O)c(F)c1)CCO2	u	i	-23%	-27%
COc1ccc(-c2ccc(C(=O)N3CCCC3)c(Cl)c2)nn1	u	x	32µM*	x
CC(=O)N1CCN(Cc2ccc(-c3cnc4c(OCc5ccccc5)nccn34)cc2)CC1	40µM*	u	32µM*	-88%
COc1ccc(NC(=O)c2ccc3c(c2)C2(CCCN(C)C2)CN3Cc2cccnc2)cc1 (stereo not drawn)	-14%	i	32µM*	1%
SMILES	HEK cytotox	FLuc inh	NIH3T3 tox	hNpr1 antagonist
CC(C)(C)c1ccc(C(=O)N2CCN(C(=O)c3nnn4c3COC(c3ccc(F)cc3)C4)CC2)cc1 (stereo not drawn)	u	i	u	-18%
O=C(NCc1ccco1)C1CCN(C(=O)c2ncn3c2COC(c2ccc(F)cc2)C3)CC1 (stereo not drawn)	2%	22µM*	0%	-4%
COc1cc(CN2CCCC(COc3ccccc3C(=O)NC(C)C)C2)ccc1O (stereo not drawn)	u	x	-28%	x
CCC(=O)N1CCN(c2nc3c(s2)CC(C(=O)Nc2ccc(F)cc2F)CC3)CC1 (stereo not drawn)	10µM*	i	u	u
CC(=O)NCC1CN(S(=O)(=O)c2cccnc2)CC12CCCCC2 (stereo not drawn)	-7%	x	-31%	x
COc1ccc(Cl)cc1-c1ccc2c(c1)C(=O)N1CCN(C(=O)C3CCCCC3)C[C@@H]1C(=O)N2	u	i	45µM*	2%
COc1ccc(C2Cn3nnc(-c4noc(-c5cccs5)n4)c3CO2)cc1 (stereo not drawn)	-2%	i	-8%	-8%
COc1ccc(C2=NOC3(CCN(Cc4ccc(F)cc4)C3)C2)cc1 (stereo not drawn)	79µM*	i	u	u
Cc1ccc(C2NC(=O)N(CC(=O)Nc3ccc(Br)cc3F)C3=C2C(=O)OC3)cc1 (stereo not drawn)	35µM*	i	u	-22%
CC(C)C[C@@H]1N[C@H](C(=O)NCCN(C)C)Cc2cn(CC3CC3)c3cccc1c23	32µM*	i	32µM*	-1%[70.6 µM]
COc1ccc(-c2cc3c(=O)n(CCNC(=O)c4ccoc4)ccn3n2)cc1	22µM*	u	-20%	-12%
O=C(c1ccc(Cl)nc1)N1CCC(C(=O)N2CCC(c3nc4ncccc4[nH]3)CC2)C1 (stereo not drawn)	-8%	x	-21%	x
CC(C)CNC(=O)c1cc(-c2ccsc2)nc2c1cnn2C	71µM*	x	u	x
COCC(=O)N1CCCC(c2nn(C)c(=O)n2C(C)C)C1 (stereo not drawn)	-1%	i	-6%	0%
CCN(C)C(=O)C(C)N1CCc2onc(C(c3ccccc3)c3ccccc3)c2C1 (stereo not drawn)	u	i	u	1%
CC(=O)NCC(=O)NCC1CCN(c2cc(-c3ccc(Cl)cc3)[nH]n2)CC1	-1%	u	-27%	4%
CC1=C[C@@H](CNS(=O)(=O)c2ccccc2)[C@H](C(C)C)C[C@H]1Cc1nc2ccncc2[nH]1	71µM*	i	79µM*	-23%[70.6 µM]
COc1ccc(-c2ccc3nc(-c4ccc(C)c(F)c4)oc3c2)c(OC)c1OC	-2%	u	-10%	-1%
CCCN1CCC2(CCN(C(=O)c3ccc(OC)cc3)CC2)Oc2ccccc21	45µM*	i	u	0%
CC(C)(C)CNc1cc(Cl)nc2ccnn12	u	i	-11%[138 µM]	13%[70.6 µM]
Cc1ccccc1CN1CCC2(CC1)COCCN2C(=O)OCc1ccccc1	100µM*	i	u	-17%[70.6 µM]
CN(C)c1ccc(CN2CCOC[C@H]2c2ncc(-c3cccc(Cl)c3)[nH]2)cc1	112µM*	i	u	-30%[70.6 µM]
Cc1ccncc1-c1c(C)nn2c1N(Cc1ccc(C(=O)O)cc1)CCC2	u	i	u	-12%[70.6 µM]
CCNC(=O)N1c2ccccc2CC1c1nc(C2CC2)no1 (stereo not drawn)	0%	i	2%	-1%
COc1ccccc1-c1ccc(C(=O)N2CCC(C(=O)NCCc3ccc(Cl)cc3)CC2)cc1	u	x	32µM*	x
